# Experimental data: PubChem BioAssay (Tox21)
# Where “and” joins values, the source holds several entries; their conditions need not be identical. Equal entries are not always repeated. A number with no mark means an inactive call. Records with an inconclusive call do not appear. A call without a number means that no potency is given here. Calls of active or inactive are those of the source. Unless noted, calls follow the shape of the dose curve; as a rule, active = well fitted curve in the direction sought with a large enough effect in the repeat runs; inconclusive = weak or mixed curves; inactive = no such curve, though single readings can be large; an effect the other way counts as inactive or inconclusive.
# Tests used:
# [1] = target: Progesterone receptor (Homo sapiens) (UniProt P06401); assay: qHTS assay to identify small molecule antagonists of the progesterone receptor (PR) signaling pathway (AID 1346795; active = well fitted inhibition curve with a large enough effect in the signal ratio in the repeat runs, not every such curve was filed as active; the % refers to the signal ratio; also: potency is read from the fitted curve at half-maximal effect)
# Summary of the method: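 Antagonist mode: compounds tested against 1 nM (final) promegestone stimulation in HEK293T cells expressing PR-UAS-bla reporter, 16 hr at 37C, 5% CO2; beta-lactamase activity detected via B/G FRET substrate after 2 hr at room temperature.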
# [2] = qHTS assay to identify small molecule antagonists of the progesterone receptor (PR) signaling pathway - cell viability counter screen (AID 1346798); also: nearly all actives have a fitted effect of over 50% in size; also: potency is read from the fitted curve at half-maximal effect
# Summary of the method: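 Counter screen for cytotoxicity: viability of PR-UAS-bla HEK293T cells was measured with CellTiter-Glo luminescence following 16 hr compound exposure in the presence of R5020.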
# [3] = qHTS assay to identify small molecule agonists of the progesterone receptor (PR) signaling pathway - cell viability counter screen (AID 1346799; calls by dose curve; also: nearly all actives have a fitted effect of over 45% in size; also: potency is read from the fitted curve at half-maximal effect)
# Summary of the method: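 Cells (PR-UAS-bla HEK293T) are plated at 3,000/well in 2% charcoal-stripped FBS medium, rested 6 hr, dosed and incubated 16 hr at 37C. CellTiter-Glo is then added and luminescence measured after 30 min at room temperature.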
# [4] = qHTS assay to identify small molecule antagonists of the TGF-beta/Smad signaling pathway - cell viability counter screen (AID 1346824); also: nearly all actives have a fitted effect of over 50% in size; also: potency is read from the fitted curve at half-maximal effect
# Summary of the method: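 SBE-bla HEK 293T cells, incubated overnight, then compound plus 0.25 ng/mL TGF-beta1 (stock added) for 5 hr at 37 C. Viability was read in the same wells by CellTiter-Glo luminescence after 30 min at room temperature.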
# [5] = qHTS assay to identify small molecule agonists of the TGF-beta/Smad signaling pathway - cell viability counter screen (AID 1346829); also: nearly all actives have a fitted effect of over 45% in size; also: potency is read from the fitted curve at half-maximal effect
# Summary of the method: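 Same-well cytotoxicity: CellTiter-Glo added after the 2 hr room-temperature beta-lactamase substrate step, luminescence measured 30 min later; cells had 5 hr of compound at 37 C.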
# [6] = qHTS assay to identify small molecule agonists of the TGF-beta/Smad signaling pathway (AID 1346859; active = well fitted activation curve with a large enough effect in the signal ratio in the repeat runs, not every such curve was filed as active; the % refers to the signal ratio; also: series mostly up to about 77 µM)
# Summary of the method: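 Reporter line: HEK 293T with stably integrated SBE-controlled beta-lactamase. Compound exposure lasts 5 hr at 37 C and 5% CO2; substrate loading follows for 2 hr at room temperature, with emission read at 460 and 530 nm.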
# [7] = Human pregnane X receptor (PXR) small molecule agonists, qHTS cell viability counter screen (AID 1346977); also: nearly all actives have a fitted effect of over 50% in size; also: potency is read from the fitted curve at half-maximal effect
# Summary of the method: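 Cytotoxicity counter screen run in the same wells as the PXR luciferase assay, using PXR-Luc HepG2 cells in charcoal-stripped serum medium. Viability: CellTiter-Fluor fluorescence after 24hr compound treatment.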
# [8] = Caspase-3/7 induction in HepG2 cells by small molecules, qHTS assay (AID 1346978); also: nearly all actives have a fitted effect of over 15% in size; also: potency is read from the fitted curve at half-maximal effect
# Summary of the method: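 Wild-type HepG2 cells, 2,000/well, settled 5 hr at 37 C and 5% CO2, then compound-treated for 17 hr; caspase-3/7 activity read by luminescent Caspase-Glo 3/7 after 30 min at room temperature.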
# [9] = Caspase-3/7 induction in CHO-K1 cells by small molecules, qHTS cell viability counter screen (AID 1346979); also: nearly all actives have a fitted effect of over 35% in size; also: potency is read from the fitted curve at half-maximal effect
# Summary of the method: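 Cytotoxicity counter screen run in parallel with the caspase-3/7 assay: CHO-K1 cells, 16hr compound treatment at 37C, then CellTiter-Fluor for 1hr before fluorescence reading.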
# [10] = Caspase-3/7 induction in CHO-K1 cells by small molecules, qHTS assay (AID 1346980); also: nearly all actives have a fitted effect of over 15% in size; also: potency is read from the fitted curve at half-maximal effect
# Summary of the method: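 Wild-type CHO-K1 cells exposed to compounds for 17hr at 37 C, 5% CO2. Caspase-3/7 activity then measured by Caspase-Glo 3/7 luminescence after 30min at room temperature.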
# [11] = Caspase-3/7 induction in HepG2 cells by small molecules, qHTS cell viability counter screen (AID 1346981); also: nearly all actives have a fitted effect of over 30% in size; also: potency is read from the fitted curve at half-maximal effect
# Summary of the method: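 Steps: seed 2,000 HepG2 cells per well; incubate 5 hr at 37 C; pin-add compounds in DMSO; incubate 16 hr; add CellTiter-Fluor; after 1 hr at 37 C and 5% CO2, read fluorescence.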
# [12] = target: Nuclear receptor subfamily 1 group I member 2 (Homo sapiens) (UniProt O75469); assay: Human pregnane X receptor (PXR) small molecule agonists, qHTS assay (AID 1346982); also: nearly all actives have a fitted effect of over 35% in size; also: potency is read from the fitted curve at half-maximal effect
# Summary of the method: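 Agonist mode qHTS: PXR-Luc HepG2 cells plated 5 hr before DMSO-dissolved compounds were pinned in, cultured 24 hr at 37 C, 5% CO2; ONE-Glo luminescence readout.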
# [13] = target: Cytochrome P450 2D6 (Homo sapiens) (UniProt P10635); assay: Cytochrome P450 Family 2 Subfamily D Member 6 (CYP2D6) small molecule antagonists: luciferase reporter qHTS assay (AID 1671196); also: nearly all actives have a fitted effect of over 50% in size; also: potency is read from the fitted curve at half-maximal effect
# Summary of the method: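 P450-Glo format: CYP2D6 converts a proluciferin substrate to luciferin in an NADPH-driven reaction lasting 1 h at room temperature. Light output, proportional to CYP2D6 activity, reflects interference by test chemicals.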
# [14] = target: Cytochrome P450 2C19 (Homo sapiens) (UniProt P33261); assay: Cytochrome P450 Family 2 Subfamily C Member 19 (CYP2C19) small molecule antagonists: luciferase reporter qHTS assay (AID 1671197); also: nearly all actives have a fitted effect of over 65% in size; also: potency is read from the fitted curve at half-maximal effect
# Summary of the method: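 Quantitative high-throughput screen of the Tox21 library using CYP2C19 with proluciferin substrate. Reaction: NADPH regeneration, 37C, 1 h, after 10 min compound preincubation at room temperature. Readout: luminescence.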
# [15] = target: Cytochrome P450 2C9 (Homo sapiens) (UniProt P11712); assay: Cytochrome P450 Family 2 Subfamily C Member 9 (CYP2C9) small molecule antagonists: luciferase reporter qHTS assay (AID 1671198); also: nearly all actives have a fitted effect of over 50% in size; also: potency is read from the fitted curve at half-maximal effect
# Summary of the method: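 P450-Glo proluciferin substrate with CYP2C9 enzyme; 10 min RT preincubation, then NADPH regeneration 1 h at 37C; luciferin detection reagent 20 min RT, luminescence in relative luminescence units.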
# [16] = target: Thyrotropin-releasing hormone receptor (Homo sapiens) (UniProt P34981); assay: qHTS assay to identify small molecule antagonists of the thyrotropin-releasing hormone receptor (TRHR) signaling pathway (AID 1346877; active = well fitted inhibition curve with a large enough effect in the repeat runs, not every such curve was filed as active; also: potency is read from the fitted curve at half-maximal effect)
# Summary of the method: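 Cells (TRHR-HEK293) are plated and kept 18 h at 37 °C/5% CO2. A calcium-sensitive dye is added for 2 h, compound follows for 5 min at room temperature, and TRH is then given at 1 nM final.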
# [17] = target: Thyrotropin-releasing hormone receptor (Homo sapiens) (UniProt P34981); assay: qHTS assay to identify small molecule agonists of the thyrotropin-releasing hormone receptor (TRHR) signaling pathway (AID 1346891; calls by dose curve; also: potency is read from the fitted curve at half-maximal effect;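 as to activation: HEK293 cells expressing TRHR with calcium dye readout; series mostly up to about 58 µM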)
# Summary of the method: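 Cells: TRHR-Hek293, seeded and incubated 18 h. Dye loading: 2 h at 37 °C. Compound added from DMSO stock by pin tool. Read-out: kinetic calcium fluorescence over 3 min.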
# Chain of Cytochrome P450 2D6 (Homo sapiens) (P10635 whole entry, looked up): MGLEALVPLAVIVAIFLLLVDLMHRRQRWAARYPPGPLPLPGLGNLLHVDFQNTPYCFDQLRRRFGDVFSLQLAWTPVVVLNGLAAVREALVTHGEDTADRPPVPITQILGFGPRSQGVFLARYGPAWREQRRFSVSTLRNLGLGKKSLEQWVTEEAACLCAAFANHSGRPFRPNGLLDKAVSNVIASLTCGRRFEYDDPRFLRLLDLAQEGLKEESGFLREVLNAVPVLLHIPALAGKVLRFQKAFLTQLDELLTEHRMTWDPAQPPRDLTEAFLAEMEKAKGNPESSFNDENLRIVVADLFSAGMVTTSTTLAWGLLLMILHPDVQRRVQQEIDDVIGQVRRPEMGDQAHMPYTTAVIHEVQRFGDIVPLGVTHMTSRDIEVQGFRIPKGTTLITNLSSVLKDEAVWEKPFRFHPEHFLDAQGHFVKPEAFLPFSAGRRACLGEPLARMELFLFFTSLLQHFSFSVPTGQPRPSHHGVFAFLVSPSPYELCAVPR
# Chain of Nuclear receptor subfamily 1 group I member 2 (Homo sapiens) (O75469 whole entry, looked up): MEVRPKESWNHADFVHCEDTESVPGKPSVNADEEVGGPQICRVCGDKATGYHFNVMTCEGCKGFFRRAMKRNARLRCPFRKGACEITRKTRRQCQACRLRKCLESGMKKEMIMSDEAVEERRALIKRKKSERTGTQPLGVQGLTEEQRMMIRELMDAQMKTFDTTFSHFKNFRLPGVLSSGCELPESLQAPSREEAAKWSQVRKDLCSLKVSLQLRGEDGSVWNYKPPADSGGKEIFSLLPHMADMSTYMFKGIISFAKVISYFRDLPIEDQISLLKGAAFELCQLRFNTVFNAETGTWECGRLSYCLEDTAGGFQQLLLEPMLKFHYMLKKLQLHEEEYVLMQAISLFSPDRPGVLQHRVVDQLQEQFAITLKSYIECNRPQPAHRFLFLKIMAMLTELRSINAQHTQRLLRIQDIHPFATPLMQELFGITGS
# Chain of Cytochrome P450 2C19 (Homo sapiens) (P33261 whole entry, looked up): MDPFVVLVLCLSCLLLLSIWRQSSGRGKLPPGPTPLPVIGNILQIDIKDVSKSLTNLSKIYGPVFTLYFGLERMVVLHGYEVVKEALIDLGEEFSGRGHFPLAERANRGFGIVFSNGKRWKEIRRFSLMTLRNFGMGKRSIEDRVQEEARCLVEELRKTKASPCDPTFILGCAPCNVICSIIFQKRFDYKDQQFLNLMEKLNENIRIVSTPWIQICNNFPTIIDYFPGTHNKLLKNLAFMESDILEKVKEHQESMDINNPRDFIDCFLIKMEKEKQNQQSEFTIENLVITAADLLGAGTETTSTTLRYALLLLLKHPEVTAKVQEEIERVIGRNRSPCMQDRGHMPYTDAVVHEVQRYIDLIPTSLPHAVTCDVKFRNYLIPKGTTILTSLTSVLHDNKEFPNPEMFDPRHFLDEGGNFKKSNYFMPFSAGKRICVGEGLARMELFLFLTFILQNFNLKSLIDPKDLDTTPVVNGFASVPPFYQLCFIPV
# Chain of Thyrotropin-releasing hormone receptor (Homo sapiens) (P34981 whole entry, looked up): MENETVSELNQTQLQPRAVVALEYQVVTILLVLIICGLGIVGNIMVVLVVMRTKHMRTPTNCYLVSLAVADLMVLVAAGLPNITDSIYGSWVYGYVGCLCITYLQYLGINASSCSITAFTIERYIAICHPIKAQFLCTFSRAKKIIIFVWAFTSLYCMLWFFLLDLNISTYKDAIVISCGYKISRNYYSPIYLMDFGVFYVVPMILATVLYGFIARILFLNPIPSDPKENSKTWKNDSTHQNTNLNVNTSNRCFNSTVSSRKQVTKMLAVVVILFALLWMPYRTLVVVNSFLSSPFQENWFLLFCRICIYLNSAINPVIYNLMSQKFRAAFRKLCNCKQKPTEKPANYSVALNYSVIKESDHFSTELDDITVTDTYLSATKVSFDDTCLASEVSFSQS
# Chain of Cytochrome P450 2C9 (Homo sapiens) (P11712 whole entry, looked up): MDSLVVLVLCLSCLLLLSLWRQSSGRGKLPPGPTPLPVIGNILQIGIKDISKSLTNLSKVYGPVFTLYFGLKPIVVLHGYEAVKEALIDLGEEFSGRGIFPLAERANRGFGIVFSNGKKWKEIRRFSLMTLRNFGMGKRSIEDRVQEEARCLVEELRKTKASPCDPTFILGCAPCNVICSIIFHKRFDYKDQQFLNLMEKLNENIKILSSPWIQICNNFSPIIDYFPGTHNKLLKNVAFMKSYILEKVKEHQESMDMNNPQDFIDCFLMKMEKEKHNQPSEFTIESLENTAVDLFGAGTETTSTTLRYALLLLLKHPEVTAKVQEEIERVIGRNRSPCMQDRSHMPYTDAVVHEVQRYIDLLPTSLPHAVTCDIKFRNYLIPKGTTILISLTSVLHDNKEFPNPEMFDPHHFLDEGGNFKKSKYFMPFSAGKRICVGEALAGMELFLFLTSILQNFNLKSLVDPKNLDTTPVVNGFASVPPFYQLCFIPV
# Chain of Progesterone receptor (Homo sapiens) (P06401 whole entry, looked up): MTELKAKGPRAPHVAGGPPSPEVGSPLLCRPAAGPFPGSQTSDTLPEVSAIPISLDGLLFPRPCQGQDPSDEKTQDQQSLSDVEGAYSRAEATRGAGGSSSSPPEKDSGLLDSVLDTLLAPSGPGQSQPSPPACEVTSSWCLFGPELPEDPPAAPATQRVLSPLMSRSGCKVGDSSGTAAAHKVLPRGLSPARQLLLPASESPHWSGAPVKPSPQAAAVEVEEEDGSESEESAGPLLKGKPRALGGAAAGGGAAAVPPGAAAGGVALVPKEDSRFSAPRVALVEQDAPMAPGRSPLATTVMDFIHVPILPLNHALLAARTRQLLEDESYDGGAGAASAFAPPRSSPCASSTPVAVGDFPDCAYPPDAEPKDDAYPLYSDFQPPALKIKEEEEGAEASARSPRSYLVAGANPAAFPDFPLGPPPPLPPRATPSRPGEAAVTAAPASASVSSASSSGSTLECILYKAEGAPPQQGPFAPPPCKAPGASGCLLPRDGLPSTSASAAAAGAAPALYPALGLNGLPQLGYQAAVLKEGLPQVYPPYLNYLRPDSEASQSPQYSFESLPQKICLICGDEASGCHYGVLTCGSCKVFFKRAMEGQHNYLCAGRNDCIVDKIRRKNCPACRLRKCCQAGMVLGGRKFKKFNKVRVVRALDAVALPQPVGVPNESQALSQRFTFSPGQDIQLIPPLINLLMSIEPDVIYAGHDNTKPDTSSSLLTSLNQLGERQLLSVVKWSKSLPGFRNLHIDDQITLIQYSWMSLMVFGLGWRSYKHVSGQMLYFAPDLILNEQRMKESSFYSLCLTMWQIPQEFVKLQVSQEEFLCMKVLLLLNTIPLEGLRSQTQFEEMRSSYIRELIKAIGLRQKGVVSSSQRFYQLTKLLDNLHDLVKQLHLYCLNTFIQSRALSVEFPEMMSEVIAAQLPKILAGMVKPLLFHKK
Compound,Potency [1],Potency [2],Potency [3],Potency [4],Potency [5],Potency [6],Potency [7],Potency [8],Potency [9],Potency [10],Potency [11],Potency [12],Potency [13],Potency [14],Potency [15],Potency [16],Potency [17]
CC1CCCCC1,inactive,inactive,inactive,inactive,inactive,inactive,inactive,inactive,inactive,inactive,inactive,inactive,inactive,inactive,inactive,–,–
CC(C)CCOCCC(C)C,inactive,inactive,inactive,inactive,inactive,–,inactive,inactive,inactive,inactive,inactive,inactive,–,–,inactive,–,–
CCCCCCCCCCCCCc1ccccc1,inactive,inactive,inactive,inactive,inactive,inactive,inactive,inactive,inactive,inactive,inactive,inactive,inactive,inactive,inactive,–,–
C=CC(=O)OCCN(CC)CC,inactive,inactive,inactive,inactive,inactive,inactive,inactive,inactive,inactive,inactive,inactive,inactive,inactive,–,inactive,–,–
C(=C/c1ccccc1)/c1ccccc1,inactive,inactive,inactive,inactive,inactive,–,inactive,inactive,inactive,inactive,inactive,inactive,inactive,inactive,inactive,inactive,inactive
CCCCOCC,inactive,inactive,inactive,inactive,inactive,inactive,inactive,inactive,inactive,inactive,inactive,inactive,inactive,inactive,inactive,–,–
Clc1ccc(C(Cn2ccnc2)OCc2ccsc2Cl)c(Cl)c1 (stereo not drawn),3.35 µM (active),6.68 µM (active),8.41 µM (active),inactive,inactive,–,–,inactive,21.1 µM (active),inactive,–,–,3.47 µM (active),0.347 µM (active),0.309 µM (active),inactive,inactive
CN1CN(C)CN(C)C1,inactive,inactive,inactive,inactive,inactive,–,inactive,inactive,inactive,inactive,inactive,–,inactive,inactive,inactive,inactive,inactive
O=Cc1ccc(F)cc1,inactive,inactive,inactive,inactive,–,inactive,inactive,inactive,–,inactive,inactive,–,35.6 µM (active),–,inactive,inactive,inactive
CC(C)(c1cc(Br)c(OCCO)c(Br)c1)c1cc(Br)c(OCCO)c(Br)c1,5.33 µM (active),29.9 µM (active),33.6 µM (active),inactive,inactive,inactive,–,–,–,inactive,–,4.75 µM (active),–,6.94 µM (active),4.38 µM (active),–,–
C=CC(=O)OCCOCC(CC)(COCCOC(=O)C=C)COCCOC(=O)C=C,28.4 µM (active),63.7 µM (active),63.7 µM (active),inactive,inactive,inactive,63.7 µM (active),inactive,–,–,63.7 µM (active),28.4 µM (active),–,23.4 µM (active),26.3 µM (active),–,–
Oc1cc2ccccc2cc1O,inactive,inactive,inactive,inactive,inactive,–,inactive,inactive,–,inactive,inactive,inactive,–,39.9 µM (active),–,–,–
O=C1OC(=O)c2ccc3c4c(ccc1c24)C(=O)OC3=O,inactive,inactive,inactive,inactive,inactive,–,inactive,inactive,inactive,inactive,inactive,inactive,inactive,–,inactive,inactive,inactive
CC1=CCC(=O)O1,inactive,inactive,inactive,inactive,inactive,inactive,inactive,inactive,inactive,inactive,inactive,inactive,inactive,inactive,inactive,–,–
Cc1cn[nH]c1,inactive,inactive,inactive,inactive,inactive,inactive,inactive,inactive,–,inactive,inactive,–,–,–,–,–,–
C/C=C/CO,inactive,inactive,inactive,inactive,inactive,–,inactive,inactive,inactive,inactive,inactive,inactive,inactive,inactive,inactive,inactive,inactive
COC(=O)C1=C(C)NC(C)=C(C(=O)OCCCN2CCC(c3ccccc3)(c3ccccc3)CC2)C1c1cccc([N+](=O)[O-])c1 (stereo not drawn),18.8 µM (active),18.8 µM (active),13.3 µM (active),inactive,–,–,26.6 µM (active),–,26.6 µM (active),–,29.8 µM (active),–,–,–,–,inactive,inactive
CC(COC(=O)c1ccccc1)OC(=O)c1ccccc1 (stereo not drawn),inactive,inactive,inactive,inactive,inactive,–,inactive,inactive,–,inactive,inactive,–,–,20 µM (active),15.9 µM (active),–,–
CCN=c1cc2oc3cc(NCC)c(C)cc3c(-c3ccccc3C(=O)OCC)c-2cc1C,48.4 µM (active) and 54.5 µM (active),61.1 µM (active),48.4 µM (active),48.8 µM (active) and 49 µM (active),48.8 µM (active) and 49 µM (active),–,2.51 µM (active) and 1.54 µM (active),27.3 µM (active),965 nM (active) and 611 nM (active),43.1 µM (active) and 48.6 µM (active),2.72 µM (active) and 7.7 µM (active),2.42 µM (active) and 1.72 µM (active),17.8 µM (active) and 20 µM (active),7.94 µM (active) and 10 µM (active),7.94 µM (active) and 12.6 µM (active),8.47 µM (active) and 10.7 µM (active),6.89 µM (active) and 5.49 µM (active)
